Source: PubChem BioAssay AID1578 (Sanford-Burnham Center for Chemical Genomics, 2009)
Screen size: about 290,000 compounds; about 3,000 (1%) were called active. This excerpt belongs to a sample that is enriched for actives. Unmarked numbers belong to inactive results. Rule as the data show it: active = inhibition mostly above about 36% (no sharp cut-off); inactive = mostly below about 34%.

Test: inhibition of NOD1-driven NF-kB reporter – cell-based, luminescence, uHTS, primary screen (AID 1578);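 also: HEK-293T reporter cells stimulated with the NOD1 agonist gamma-tri-DAP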
Conditions: NOD1-driven NF-kB luciferase reporter cells, at 4 µM, active compounds read high

SMILES | inhibition
O=C(Nc1ccc(S(=O)(=O)N2CCCC2)cc1)c1ccc(CN2CCOCC2)cc1 | 44.6%
CCOC(=O)CNC(=O)C(CC(N)=O)NC(=O)OC(C)(C)C (centres undefined) | -7.6%
COc1cccc2cc(C(=O)C3=C(O)C(=O)N(CCN4CCOCC4)C3c3ccc(C(C)(C)C)cc3)oc12 (centres undefined) | -11.6%
CC(C)(C)c1nc2cc(Cl)c([N+](=O)[O-])cc2o1 | -22.4%
CC[n+]1c(/C=C2\C=C(C)CC(C)(C)C2)sc2ccccc21 | 20.8%
COc1ccccc1NS(=O)(=O)c1cc(NC(=O)c2ccc3ccccc3n2)ccc1Cl | -24.5%
CCN(CC)S(=O)(=O)N1CCC(C(=O)NCc2ccco2)CC1 | 22%
CS(=O)(=O)c1ccc(Cl)c(NC(=O)CCc2ccccc2)c1 | -34.6%
Cc1cc2ccccn2c1C(=O)c1ccc(C#N)cc1 | 2%
O=C(Cc1ccccc1F)Nc1nc(-c2cccnc2)cs1 | -9.2%
CCOP(=O)(OCC)/C(=N/OC(=O)c1ccccc1C)C(N)=O | -58.9%
CCCNC(=O)c1onc(CSc2cccc(OC)c2)c1C(=O)NCCC | -4%
CSCc1cc(N2CCOCC2)nc(SCc2ccc(Cl)c(Cl)c2)n1 | -11.4%
CC(C(=O)OCC(=O)c1cccc([N+](=O)[O-])c1)N1C(=O)C2C3CCC(C3)C2C1=O (centres undefined) | -8.4%
CCCCCn1c(=O)[nH]c2cc(C(=O)N3CCN(CC)CC3)ccc2c1=O | -4%
O=C(CCc1nc(-c2ccc(Cl)cc2)no1)NC1CCCCC1 | -5.8%
Cc1cccc(N(CC(=O)NC2CCCCC2)C(=O)CCCC(=O)Nc2ccccn2)c1 | -26.2%
CCC(C)(C(=O)NC1CCCCC1)N(C(=O)CC1NC(=O)NC1=O)c1c(C)n(C)n(-c2ccccc2)c1=O (centres undefined) | -11.2%
CC(C)c1cc(C(=O)O)on1 | -10.1%
CO/N=C/c1ccc(Sc2ccc(C)cc2)c([N+](=O)[O-])c1 | 7.3%
CCOC(=O)N1CCN(S(=O)(=O)c2cc(Br)cnc2N)CC1 | 10.4%
COc1ccc(C(CCN(Cc2ccc(OC)c(OC)c2)C(=O)CCl)c2ccccc2)cc1 (centres undefined) | 82.9% (active)

SMILES | inhibition
c1ccc2oc(C3=NNC(=NC4CC4)SC3)cc2c1 | 86.6% (active)
O=C(N/N=C/c1ccc([N+](=O)[O-])cc1)c1[nH]ncc1Br | -5%
COc1ccccc1N1CCN(CCC(=O)Nc2cccc(Cl)c2)CC1 | -7.2%
Cc1cc(CN(C)C(=O)c2cc(COc3ccc4ncccc4c3)on2)on1 | 13.2%
CCc1ccc(-c2csc(NC(=O)C3=NN(c4ccccc4)C(=O)CC3)n2)cc1 | 51.4%
Cc1ccc(NC(=S)NNC(=O)c2ccc(N3CCOCC3)c([N+](=O)[O-])c2)cc1C | -2.1%
COCCNC(=O)c1cc2cc3ccc(OC)cc3nc2o1 | 4.6%
CCOc1ccc2nc(C)cc(Nc3ccc(N4CCOCC4)cc3)c2c1 | -31.4%
O=C(COC(=O)CCC(=O)c1ccc(F)cc1)Nc1ccc(N2CCOCC2)cc1 | -6.3%
CCC(C)Oc1cc(-c2ccnc(Nc3cccc(Cl)c3)n2)ccn1 (centres undefined) | 47% (active)
Cc1ncoc1C(=O)N1CCCC(CCC(=O)NCc2ccc(F)c(F)c2)C1 (centres undefined) | -31.1%
N#C/C(=C(/O)COC(=O)CCCNC(=O)c1ccc(Cl)cc1)c1nc2ccccc2[nH]1 | 86.4% (active)
Fc1ccccc1NC(=S)NNc1ncc(C(F)(F)F)cc1Cl | 12.4%
Cc1ccc(S(=O)(=O)CCc2nnc(NC(=O)C3CCCCC3)s2)cc1 | 1.5%
CCN(CC)c1ccc(N=Cc2ccc([N+](=O)[O-])o2)cc1 | -31.4%
N#CCCN(C(=O)COc1ccc(Cl)cc1Cl)c1ccccc1 | -24.1%
Cc1ccc(-n2nc(-c3ccccc3)cc2Nc2ccccc2N)cc1 | -9.6%
c1ccc(-c2cc(-c3ccccc3)on2)cc1 | -10%
COc1ccc(C(=O)NCS(=O)(=O)c2ccc(C)cc2)cc1 | 7.7%
COc1ccc2cc(CCl)c(Cl)nc2c1 | 70.1% (active)
COc1ccc(-c2nnc(SCC(=O)N(Cc3ccccc3)C(C)(C)C)o2)cc1OC | 58.8% (active)
CC(C)C1Nc2ccc(C(=O)NC3CCCCC3)cc2NC1=O (centres undefined) | -43.7%

SMILES | inhibition
COc1cc2c3nnc(-c4ccc(F)cc4)c-3cn(Cc3ccc(F)cc3)c2cc1OC | 108% (active)
COc1ccc(NC(=O)c2cc(-c3ccc(OC)c(OC)c3)on2)cc1OC | -8.9%
O=C(NCCc1csc(-c2ccccc2)n1)c1ccccc1F | 28.3% (active)
COc1ccc(CCNc2oc(Cc3ccccc3)nc2C#N)cc1OC | 25.6%
CCOCCCNC(=S)Nc1ccc2nc(N3CCOCC3)cc(C)c2c1 | -4%
CCn1c(=O)c(C(=O)Nc2ccccc2S(N)(=O)=O)c(O)c2ccccc21 | -15.7%
CCOc1ccc(NC(=O)Nc2cc(OCC(F)(F)F)cc(OCC(F)(F)F)c2)cc1 | -32.9%
Cc1ccc2c(Cl)cc(Cl)c(OCC(=O)N(C(C)C)C(C)C)c2n1 | -3.8%
O=C(CCN1C(=O)/C(=C/c2ccccc2)SC1=S)NNC(=O)c1ccncc1 | -47.5%
COc1cc(O)c(C(CCN2CCOCC2)c2ccc(N(C)C)cc2)c(OC)c1 (centres undefined) | 4.8%
Cc1ccc2[nH]c3c(N4CCN(Cc5ccc6c(c5)OCO6)CC4)ncnc3c2c1 | 73.7%
Cc1nc2ccc(NS(=O)(=O)c3ccc(F)cc3)cc2s1 | 7.8%
CCN1CCN(Cc2ccc(NC(=O)c3ccc(C)c(NC(=O)c4ccnnc4)c3)cc2C(F)(F)F)CC1 | 3.7%
O=C(CCc1ccccc1Cl)Nc1cccc(S(=O)(=O)N2CCCC2)c1 | -16.3%
Cc1ccccc1OCc1nc2ccccc2c(=O)n1/N=C/c1cccc([N+](=O)[O-])c1 | 80.1% (active)
N#Cc1cc(-c2ccccc2)oc1/N=C/c1ccccc1O | 49.6% (active)
CCCn1c(SCC(=O)c2ccc3c(c2)OCCO3)nc2c1c(=O)n(C)c(=O)n2C | -19.8%
CCn1cc(CN2CCc3c([nH]c4ccccc34)C2c2ccc(F)c(OC)c2)c(C)n1 (centres undefined) | -23.6%
COc1ccc(C(=O)n2cnc3ccccc32)cc1 | -10.8%
CCOC(=O)/C(C#N)=C\C1=C(N2CCOCC2)CC(C)(C)OC1 | -33.6%
